This note sets out measurements from PubChem BioAssay (NCATS).

Records with an inconclusive call do not appear. Where a call stands in place of a potency, no number is given. Activity calls are given as the source filed them. Calls follow the shape of the dose curve; as a rule, active = well fitted inhibition curve with a large enough effect; inconclusive = small, poorly fitted or top-dose-only effect; inactive = flat fitted curve, though single readings scatter.

For the assay, the system named is Zika virus NS2B-NS3 protease. The experiment in a line: Primary screen GU AMC qHTS for Zika virus inhibitors (AID 1347154). Also: nearly all actives have a fitted effect of over 70% in size. Particulars: Zika NS2B-NS3 unlinked protease, AMC fluorogenic substrate; series mostly up to 54.1 µM. In a few lines:
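Fluorogenic AMC-substrate cleavage by noncovalent NS2B-NS3 protease complex (25 nM, pH 8.0 Tris buffer with Tween 20) followed for 15 minutes at room temperature (~20% conversion). Percent inhibition from ex340/em450 signal change, fitted by 4-parameter Hill equation.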
A general note: qHTS replaces the single test concentration by a dilution series.

Regarding `COc1ccc(CCN(C)CCCOc2ccc(S(=O)(=O)c3[nH]c4ccccc4c3C(C)C)cc2)cc1OC`, the Potency entry is “inactive”. Under `CCNC(=O)[C@H]1O[C@@H](n2cnc3c(N)nc(NCCc4ccc(CCC(=O)O)cc4)nc32)[C@H](O)[C@H]1O` stands “inactive”; under `CCOC(=O)[C@@H](N)CCC(=O)N[C@@H](CSCc1ccccc1)C(=O)N[C@@H](C(=O)OCC)c1ccccc1`, “inactive”; under `O=C1C(CCC(O)c2ccc(F)cc2)C(c2ccc(O)cc2)N1c1ccc(F)cc1` (centres undefined), “inactive”. As to `Cc1ccc(NC(=O)c2cccc(N(C)C)c2)cc1NC(=O)c1ccc(O)cc1`, the Potency entry is “inactive”. Under `CC(C)c1c(C(=O)Nc2ccccc2)c(-c2ccccc2)c(-c2ccc(F)cc2)n1CC[C@H](O)C[C@@H](O)CC(=O)O` stands “inactive”; under `O=C(O)C1=CC(O)C(O)[C@H](O)C1` (some centres undefined), “inactive”. For the compound `CC(C)[C@H](O)C(=O)N[C@@H](C)C(=O)N[C@@H]1C(=O)N(C)CCc2ccccc21`, the Potency entry is “inactive”. Under `CN(C)CCOc1ccc(C(=C(CCCl)c2ccccc2)c2ccccc2)cc1` stands “inactive”; under `CCNC(=O)CCCC=CC[C@@H]1[C@H](C=CC(O)CCc2ccccc2)[C@@H](O)C[C@@H]1O` (some centres undefined), “inactive”; under `CCC(=C(c1ccc(O)cc1)c1ccc(OCCNC)cc1)c1ccccc1`, “inactive”. In the case of `O=C(O)CCC=CCC[C@@H]1[C@H](N2CCCCC2)[C@@H](O)C[C@@H]1OCc1ccc(-c2ccccc2)cc1`, the Potency result was “inactive”. For `NC(=O)c1ncn([C@@H]2O[C@H](CO)[C@@H](O)[C@@H]2O)n1`, the Potency entry was “inactive”. In the case of `O=C(O)C1=CO[C@@H](O[C@@H]2O[C@H](CO)[C@H](O)[C@H](O)[C@H]2O)[C@@H]2C(CO)=CC[C@H]12`, the Potency entry was “inactive”.
